From the supplement of paper PMC10498489
Hit rate of the full screen: of about 2,300 compounds, about 330 (14%) showed activity.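 Rule for the calls: active = median modified Z-score above 1.96; inactive = 1.96 or below.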 These entries were drawn from the full list.

The compounds below were run on HepG2 Srxn1-GFP reporter cells (+30 nM CDDO-Me) (assay: Srxn1-GFP intensity median modified Z-score relative to plate median; higher = stronger NRF2 / oxidative stress reporter activation, active = hit call of the paper). Conditions: 10 µM; exposure time: 24h.
How it was run: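 The per-plate modified Z-score of GFP intensity, taken as a median across replicates, is what each value represents. Three replicate plates of HepG2 Srxn1-GFP BAC reporter cells were exposed for 24 h to an NRF2 activator at 30 nM combined with compound at 10 μM (≤0.1% DMSO). Cytoplasmic GFP per cell was read from confocal images, excluding any with under 100 cells, and scaling used 1.4826 × median absolute deviation.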
For `CCCCC(CC)CN1CN(CC(CC)CCCC)CC(C)(N)C1` (stereo not drawn) [euspeclibcmpd1036], the “Srxn1-GFP intensity median modified Z-score” value was 14.2 (active). In the case of `Cc1cc(-c2ccc(N=Nc3ccc4c(S(=O)(=O)O)cc(S(=O)(=O)O)c(N)c4c3O)c(C)c2)ccc1N=Nc1ccc2c(S(=O)(=O)O)cc(S(=O)(=O)O)c(N)c2c1O` [euspeclibcmpd2073], the “Srxn1-GFP intensity median modified Z-score” value is reported as -1.03 (inactive). With `CC1/C=C/C=C/C=C/C=C/C=C/C=C/C=C/C(OC2O[C@H](C)[C@@H](O)[C@H](N)[C@@H]2O)CC(O)C(C(=O)O)C(O)CC(=O)CC(O)CC(O)CC(O)CC(=O)CCCC(=O)CC(=O)OC1C(C)CC(C)C(O)CC(=O)c1ccc(N)cc1` (stereo partly specified) [euspeclibcmpd648] the “Srxn1-GFP intensity median modified Z-score” value was 1.22 (inactive). In the case of `CC(=O)Nc1ccc(OC(C)=O)cc1` [euspeclibcmpd1187], the “Srxn1-GFP intensity median modified Z-score” value is reported as -0.386 (inactive). For `C[C@]12C=CC(=O)CC1=CCC1C3C[C@@H](O)[C@](O)(C(=O)CO)[C@@]3(C)C[C@H](O)[C@@]12F` (stereo partly specified) [euspeclibcmpd302], the “Srxn1-GFP intensity median modified Z-score” value was -0.809 (inactive). With `CN(C)CC/C=C1/c2ccccc2COc2ccccc21` [euspeclibcmpd104] the “Srxn1-GFP intensity median modified Z-score” value was 1.4 (inactive). For `N=c1c2ccccc2[nH]c2ccccc12` [euspeclibcmpd350], the “Srxn1-GFP intensity median modified Z-score” value was 15 (active). With `CN[C@H](CC(C)C)C(=O)NC1C(=O)N[C@@H](CC(N)=O)C(=O)N[C@H]2C(=O)Nc3c(O)[nH]c(c(O)[nH]c(=C(O)O)c4cc(O)cc(O)c4c4cc3ccc4O)[C@H](O)c3ccc(c(Cl)c3)Oc3cc2cc(c3O[C@@H]2OC(CO)[C@@H](O)[C@H](O)[C@H]2O[C@H]2C[C@](C)(N)[C@H](O)[C@H](C)O2)Oc2ccc(cc2Cl)[C@H]1O` (stereo partly specified) [euspeclibcmpd319] the “Srxn1-GFP intensity median modified Z-score” value was 0.197 (inactive). With `CCN(CC)CCCC(C)N=c1cc[nH]c2cc(Cl)ccc12` (stereo unspecified) [euspeclibcmpd325] the “Srxn1-GFP intensity median modified Z-score” value was -0.157 (inactive). With `Cc1nc(COP(=O)(O)O)cc2c1[O][Mn][O]c1c(cc(COP(=O)(O)O)nc1C)CN(CC(=O)O)CCN(CC(=O)O)C2` [euspeclibcmpd2441] the “Srxn1-GFP intensity median modified Z-score” value was 1.06 (inactive). For `c1ccc(C(c2ccccc2)(c2ccccc2)n2ccnc2)cc1`, the “Srxn1-GFP intensity median modified Z-score” value was 1.95 (inactive). In the case of `Nc1ccc(S(=O)(=O)c2ccc(N)cc2)cc1` [euspeclibcmpd82], the “Srxn1-GFP intensity median modified Z-score” value is reported as 0 (inactive). For `COCCCOc1cc(C[C@@H](C[C@H](N)[C@@H](O)CC(C(=O)NCC(C)(C)C(N)=O)C(C)C)C(C)C)ccc1OC` (stereo partly specified) [euspeclibcmpd873], the “Srxn1-GFP intensity median modified Z-score” value was 0.194 (inactive). `CCC1CS/C(=N\c2ccc(Cl)c(Cl)c2)N1C(=O)CC1CC2CCC1C2` (stereo unspecified) was tested, and the “Srxn1-GFP intensity median modified Z-score” value was 1.31 (inactive). `C[C@H](CCC(=O)O)[C@H]1CCC2C3C(CC[C@@]21C)[C@@]1(C)CC[C@@H](O)C[C@H]1C[C@H]3O` (stereo partly drawn) [euspeclibcmpd2399] was tested, and the “Srxn1-GFP intensity median modified Z-score” value was -0.395 (inactive). In the case of `CCC(C)[C@H]1O[C@]2(C=C[C@@H]1C)C[C@@H]1C[C@@H](C/C=C(\C)[C@@H](OC3C[C@H](OC)C(O[C@H]4C[C@H](OC)[C@@H](O)[C@H](C)O4)[C@H](C)O3)[C@@H](C)/C=C/C=C3\CO[C@@H]4[C@H](OC)C(C)=CC(C(=O)O1)[C@]34O)O2` (stereo partly specified) [euspeclibcmpd1403], the “Srxn1-GFP intensity median modified Z-score” value is reported as 5.69 (active). In the case of `CC(C)(C)c1ccc(C(=O)N/N=C/c2ccc([N+](=O)[O-])o2)cc1`, the “Srxn1-GFP intensity median modified Z-score” value is reported as 1.17 (inactive). In the case of `COC1CC(OC2C(C)C(=O)OC(C)C(C)C(O)C(C)C(=O)C3(CO3)CC(C)C(OC3OC(C)CC(N(C)C)C3O)C2C)OC(C)C1O` (stereo unspecified) [euspeclibcmpd1849], the “Srxn1-GFP intensity median modified Z-score” value is reported as -0.547 (inactive). For `O=C(C=Cc1ccc(O)cc1)c1ccc(O)cc1O` [euspeclibcmpd1984], the “Srxn1-GFP intensity median modified Z-score” value was 13.1 (active). For `COc1c2ccoc2nc2c(OC)c(OCC(O)C(C)(C)O)ccc12` (stereo not drawn) [euspeclibcmpd1658], the “Srxn1-GFP intensity median modified Z-score” value was 26 (active). With `CCCCOc1ccc(CC(O)=NO)cc1` [euspeclibcmpd1071] the “Srxn1-GFP intensity median modified Z-score” value was 1.55 (inactive). For `CC1(C)O[C@@H]2[C@@H](CO[C@@]3(COS(N)(=O)=O)OC(C)(C)O[C@@H]23)O1` [euspeclibcmpd870], the “Srxn1-GFP intensity median modified Z-score” value was 0.206 (inactive). In the case of `O=C(c1ccccc1Nc1cccc(C(F)(F)F)c1)N1CCC1`, the “Srxn1-GFP intensity median modified Z-score” value is reported as 1.38 (inactive). For `c1coc(CN=c2[nH]cnc3[nH]cnc23)c1` [euspeclibcmpd1534], the “Srxn1-GFP intensity median modified Z-score” value was 0.144 (inactive). For `CCN(CC)CCOC(=O)C(c1ccccc1)c1ccccc1` [euspeclibcmpd520], the “Srxn1-GFP intensity median modified Z-score” value was 0.792 (inactive). `COc1c(O)cc(O)cc1O` [euspeclibcmpd1393] was tested, and the “Srxn1-GFP intensity median modified Z-score” value was -0.431 (inactive). `CCCCCc1c2c(cc(O)c1C(=O)O)OC(=O)c1c(cc(OC)cc1C(=O)CCCC)O2` [euspeclibcmpd1731] was tested, and the “Srxn1-GFP intensity median modified Z-score” value was 4.46 (active). For `O=C1CC2(CCCC2)CC(=O)N1CCCCN1CCN(c2ncccn2)CC1` [euspeclibcmpd948], the “Srxn1-GFP intensity median modified Z-score” value was 0.569 (inactive). With `CCCCCCCCCCCCCCCC[N+](C)(C)CCN(Cc1ccc(OC)cc1)c1ncccn1` [euspeclibcmpd626] the “Srxn1-GFP intensity median modified Z-score” value was 1.67 (inactive). In the case of `CCc1[nH]c(=N)[nH]c(=N)c1-c1ccc(Cl)cc1` [euspeclibcmpd259], the “Srxn1-GFP intensity median modified Z-score” value is reported as 1.02 (inactive). `Cc1cccc(Nc2ccccc2C(=O)OCC#N)c1C` was tested, and the “Srxn1-GFP intensity median modified Z-score” value was 0.491 (inactive). In the case of `COCCn1nc(C(=O)NC(C)c2cccc(Cl)c2)ccc1=O` (stereo unspecified), the “Srxn1-GFP intensity median modified Z-score” value is reported as 1.38 (inactive). With `Cc1cc(C)[nH]c(=NS(=O)(=O)c2ccc(N)cc2)n1` [euspeclibcmpd276] the “Srxn1-GFP intensity median modified Z-score” value was -0.664 (inactive). With `CC(NCCc1ccc(O)cc1)C(O)c1ccc(O)cc1` (stereo unspecified) [euspeclibcmpd402] the “Srxn1-GFP intensity median modified Z-score” value was 0.107 (inactive). For `Cc1nc2ccccn2c(=O)c1CCN1CCC(C(=O)c2ccc(F)cc2)CC1` [euspeclibcmpd878], the “Srxn1-GFP intensity median modified Z-score” value was -0.586 (inactive). For `O=C(O)C1CC(=O)C(O)C(O)C1` (stereo unspecified) [euspeclibcmpd2407], the “Srxn1-GFP intensity median modified Z-score” value was -0.321 (inactive). For `C[C@]12CCC3c4ccc(OS(=O)(=O)O)cc4CCC3C1CCC2=O` (stereo partly specified) [euspeclibcmpd707], the “Srxn1-GFP intensity median modified Z-score” value was -0.429 (inactive). `COC(=O)C[C@H]1C(C)(C)C(=O)C2CC3=C4CC(=O)O[C@@H](c5ccoc5)[C@]4(C)CCC3[C@@]1(C)C2=O` (stereo partly drawn) [euspeclibcmpd2085] was tested, and the “Srxn1-GFP intensity median modified Z-score” value was -0.00623 (inactive). `CCC(=O)OCC(=O)C1(OC(=O)CC)C(C)CC2C3CC=C4CC(=O)C=CC4(C)C3(Cl)C(O)CC21C` (stereo not drawn) [euspeclibcmpd31] was tested, and the “Srxn1-GFP intensity median modified Z-score” value was -0.85 (inactive). With `O=C(C=Cc1ccc(O)c(O)c1)OCCc1ccccc1` [euspeclibcmpd1775] the “Srxn1-GFP intensity median modified Z-score” value was 3.45 (active). `O=c1c(-c2ccc(O)cc2)coc2c(C3O[C@H](CO)[C@@H](O)[C@H](O)[C@H]3O)c(O)ccc12` (stereo partly specified) [euspeclibcmpd1715] was tested, and the “Srxn1-GFP intensity median modified Z-score” value was -0.564 (inactive). For `N=C(N)NCCCC(N)C(=O)O` (stereo not drawn) [euspeclibcmpd695], the “Srxn1-GFP intensity median modified Z-score” value was -0.363 (inactive). With `Clc1ccc(C(Cn2ccnc2)OCc2ccsc2Cl)c(Cl)c1` (stereo not drawn) [euspeclibcmpd1174] the “Srxn1-GFP intensity median modified Z-score” value was 15.7 (active). `C=CC1=C(C(=O)O)N2C(=O)C(NC(=O)C(=NO)c3csc(=N)[nH]3)C2SC1` (stereo not drawn) [euspeclibcmpd718] was tested, and the “Srxn1-GFP intensity median modified Z-score” value was -0.455 (inactive). For `C[C@@H]1CN(c2c(F)c(F)c3c(=O)c(C(=O)O)cn(C4CC4)c3c2F)C[C@H](C)N1` [euspeclibcmpd981], the “Srxn1-GFP intensity median modified Z-score” value was -0.465 (inactive). In the case of `CCCC(=O)N=c1[nH]cnc2c1ncn2C1O[C@@H]2COP(=O)(O)O[C@H]2[C@H]1OC(=O)CCC` (stereo partly specified) [euspeclibcmpd1111], the “Srxn1-GFP intensity median modified Z-score” value is reported as 0.97 (inactive). In the case of `Oc1c(I)cc(I)c2cccnc12` [euspeclibcmpd2015], the “Srxn1-GFP intensity median modified Z-score” value is reported as 1.62 (inactive). For `[O-][n+]1cccc(CO)c1` [euspeclibcmpd1263], the “Srxn1-GFP intensity median modified Z-score” value was -0.263 (inactive). `CC1(C)SC2C(NC(=O)[C@@H](NC(=O)N3CCNC3=O)c3ccccc3)C(=O)N2C1C(=O)O` (stereo partly drawn) [euspeclibcmpd2116] was tested, and the “Srxn1-GFP intensity median modified Z-score” value was -0.415 (inactive). In the case of `O=C(N/N=C/c1ccc([N+](=O)[O-])o1)c1ccc(Br)cc1`, the “Srxn1-GFP intensity median modified Z-score” value is reported as 4.87 (active). In the case of `CCC(C)[C@H]1O[C@]2(CC[C@@H]1C)C[C@@H]1C[C@@H](C/C=C(\C)[C@@H](OC3C[C@H](OC)C(O[C@H]4C[C@H](OC)[C@@H](O)[C@H](C)O4)[C@H](C)O3)[C@@H](C)/C=C/C=C3\CO[C@@H]4[C@H](O)C(C)=CC(C(=O)O1)[C@]34O)O2` (stereo partly specified) [euspeclibcmpd982], the “Srxn1-GFP intensity median modified Z-score” value is reported as 0.921 (inactive). `O=C1CCc2ccc(OCCCCN3CCN(c4cccc(Cl)c4Cl)CC3)cc2N1` [euspeclibcmpd879] was tested, and the “Srxn1-GFP intensity median modified Z-score” value was 0.292 (inactive). With `COc1ccc(-c2cc(C(F)F)nn2-c2ccc(S(N)(=O)=O)cc2)cc1F` [euspeclibcmpd724] the “Srxn1-GFP intensity median modified Z-score” value was 0.694 (inactive). In the case of `CCc1cn(C2OCC(O)C2CO)c(=O)[nH]c1=O` (stereo unspecified) [euspeclibcmpd543], the “Srxn1-GFP intensity median modified Z-score” value is reported as -0.196 (inactive). For `CN(C)CCOc1ccc(/C(=C(/CCCl)c2ccccc2)c2ccccc2)cc1` [euspeclibcmpd946], the “Srxn1-GFP intensity median modified Z-score” value was 93.7 (active). With `N#CCSc1nnc(-c2ccc(Br)cc2)n1C1CCCCC1` the “Srxn1-GFP intensity median modified Z-score” value was 1.88 (inactive). `OC[C@H]1O[C@@H](O[C@@H]2[C@@H](CO)O[C@](O)(CO)[C@H]2O)[C@H](O)[C@@H](O)[C@H]1O` [euspeclibcmpd170] was tested, and the “Srxn1-GFP intensity median modified Z-score” value was 0.208 (inactive). In the case of `CCCCOc1ccc(C(=O)CCN2CCCCC2)cc1` [euspeclibcmpd107], the “Srxn1-GFP intensity median modified Z-score” value is reported as 3.53 (active). With `CC(=O)O[C@H]1CC[C@]2(C)C3CC[C@@]4(C)C(CC5O[C@@]6(CCC(C)CO6)[C@@H](C)C54)C3CC[C@@H]2C1` (stereo partly drawn) [euspeclibcmpd1531] the “Srxn1-GFP intensity median modified Z-score” value was -0.369 (inactive). In the case of `Cc1cc(C(C)(C)C)c(O)c(C(C)(C)C)c1` [euspeclibcmpd1001], the “Srxn1-GFP intensity median modified Z-score” value is reported as 14.5 (active). For `Clc1ccc(Cn2c(CN3CCCC3)nc3ccccc32)cc1` [euspeclibcmpd1234], the “Srxn1-GFP intensity median modified Z-score” value was -0.0615 (inactive). `C[C@H]1O[C@H](OC[C@@H]2O[C@H](Oc3c(-c4ccc(OCCO)c(OCCO)c4)oc4cc(OCCO)cc(O)c4c3=O)[C@@H](O)[C@H](O)[C@H]2O)[C@@H](O)[C@@H](O)[C@@H]1O` [euspeclibcmpd1205] was tested, and the “Srxn1-GFP intensity median modified Z-score” value was -0.542 (inactive). For `COc1cc(OC)c2c(=O)c(OC)c(-c3ccccc3)oc2c1` [euspeclibcmpd1625], the “Srxn1-GFP intensity median modified Z-score” value was 1.58 (inactive). In the case of `CCCCCC(=O)O[C@]1(C(C)=O)CCC2C3CC=C4CC(=O)CC[C@]4(C)C3CC[C@@]21C` (stereo partly specified) [euspeclibcmpd155], the “Srxn1-GFP intensity median modified Z-score” value is reported as 13.5 (active). With `C[C@]12CCC3c4ccc(OC(=O)c5ccccc5)cc4CCC3C1CC[C@@H]2O` (stereo partly drawn) [euspeclibcmpd412] the “Srxn1-GFP intensity median modified Z-score” value was 0.298 (inactive). In the case of `C=CCn1c(C(C)Oc2ccc(OCC)cc2)nnc1N1CCC(C(=O)OC)CC1` (stereo unspecified), the “Srxn1-GFP intensity median modified Z-score” value is reported as 1.58 (inactive). `NC(Cc1ccc(O)c(O)c1)C(=O)O` (stereo not drawn) [euspeclibcmpd949] was tested, and the “Srxn1-GFP intensity median modified Z-score” value was -1.39 (inactive). For `N=c1[nH]ccs1` [euspeclibcmpd1106], the “Srxn1-GFP intensity median modified Z-score” value was 0.0281 (inactive). `Cn1nnnc1SC=C1CSC2C(NC(=O)C(O)c3ccccc3)C(=O)N2C1C(=O)O` (stereo unspecified) [euspeclibcmpd2229] was tested, and the “Srxn1-GFP intensity median modified Z-score” value was -0.103 (inactive). For `CC(=O)Oc1cccc(C)c1` [euspeclibcmpd1228], the “Srxn1-GFP intensity median modified Z-score” value was -0.455 (inactive). For `COC(=O)CC1C(C)(C)C(O)C2CC3=C4CC(O)OC(c5ccoc5)C4(C)CCC3C1(C)C2=O` (stereo unspecified) [euspeclibcmpd1860], the “Srxn1-GFP intensity median modified Z-score” value was 0.479 (inactive).
